For 96 compounds, inhibition results are on record in PubChem BioAssay AID425 (Sanford-Burnham Center for Chemical Genomics, 2006).

Molecules are shown by their SMILES. Among all 110,000 compounds or so, about 190 (0.17%) were called active. Only a selection was taken, and actives are over-represented in it overall. Results with a measured potency or affinity are listed apart. Unmarked numbers belong to inactive results. No stated cut-off is given here; in the data, active means inhibition above about 50%; inactive means the rest.

The target of the test is Dual specificity protein phosphatase 6 (Rattus norvegicus) (UniProt Q64346). Kind of test: inhibition of rat DUSP6 enzyme activity – biochemical, in vitro, primary screen (AID 425).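 Further: plate controls were vehicle for no effect and reference inhibitor for full effect.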 The settings on record: recombinant MKP-3 phosphatase activity, fluorescence; at 20 µM; hits give high values.
Sequence of Dual specificity protein phosphatase 6 (Rattus norvegicus) (Q64346 whole entry, looked up): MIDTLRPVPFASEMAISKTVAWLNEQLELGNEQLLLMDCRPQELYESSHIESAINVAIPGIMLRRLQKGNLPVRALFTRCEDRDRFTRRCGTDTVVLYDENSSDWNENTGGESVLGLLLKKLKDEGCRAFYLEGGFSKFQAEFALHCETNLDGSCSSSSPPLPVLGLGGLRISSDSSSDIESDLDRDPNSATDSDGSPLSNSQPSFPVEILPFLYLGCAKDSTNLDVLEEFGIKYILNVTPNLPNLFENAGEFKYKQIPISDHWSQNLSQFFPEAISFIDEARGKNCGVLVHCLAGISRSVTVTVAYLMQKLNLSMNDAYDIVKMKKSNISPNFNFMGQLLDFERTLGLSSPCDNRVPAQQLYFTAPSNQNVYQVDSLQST
On to `Cc1cccc(Nc2nc3c(s2)CCCC3)c1`, for which the inhibition was 95.3% (active). For the compound `Cc1ccc(C(=O)Nc2ccccc2C(=O)N2CC(C)OC(C)C2)cc1` (stereo unspecified), the inhibition is 1.8%.

In the case of `CN(C)c1ccc(C=Nc2ccc(N(C)C)cc2)cc1`, the inhibition was -3.9%. Consider `CC(C)N(Cc1nc(-c2ccccc2)no1)C(=O)Cc1ccccc1`, for which the inhibition was -1.5%. As to `CN1C(=O)NC(=O)/C(=C/c2ccc(-c3ccc(Cl)cc3)o2)C1=O`, the inhibition was 39.8%. Take `CCOC(=O)/C=C/CSc1nc2sc3c(c2c(=O)[nH]1)CCCC3`: the inhibition was 3.4%. Take `Cc1ccc(S(=O)(=O)NC(C)(C)CN2CCN(CC(C)(C)NS(=O)(=O)c3ccc(C)cc3)CC2)cc1`: the inhibition is -0.5%. In the case of `Cc1c(Cl)ccc2c1NC(C(=O)O)C1CC=CC21` (stereo unspecified), the inhibition is 107% (active). The figure for `CCCC1=NN2C(=N)/C(=C/c3cc(OC)ccc3OC)C(=O)N=C2S1` is 1.4%; for `Cc1c(Cl)cccc1N=C1NC(=O)/C(=C/c2ccc(O)c([N+](=O)[O-])c2)S1` it is 18.5%. Consider `Cc1ccc2nc(-c3cccc(NC(=O)c4ccco4)c3)[nH]c2c1`, for which the inhibition is 0.4%. Turning to `COc1ccc(C(=O)NC(=S)Nc2ccc(I)cc2)cc1`, the inhibition was 1.2%. In the case of `CCc1ccc(S(=O)(=O)Nc2ccc(OC(=O)c3ccc(Cl)cc3)cc2)cc1`, the inhibition was 0.4%. With `CCCCCCCC(=O)N/N=C/c1c[nH]c2ccccc12`, the inhibition was 4.3%. With `CC1(C)CC(=O)c2nc(NC(=O)CSC(=O)c3ccccc3)sc2C1`, the inhibition was 0.6%.

As to `O=c1c2ccccc2nc(-c2ccco2)n1-c1cccc2ccccc12`, the inhibition was 2.8%.

For the compound `Cc1c(-c2cccc(Cl)c2)nc2ccccc2c1C(=O)O`, the inhibition was 1.1%. `CN1CCN(CCCn2cnc3c(=O)oc4ccccc4c32)CC1`: the inhibition is -0.6%. Turning to `COc1cc(/C=C2\NC(=S)NC2=O)c([N+](=O)[O-])cc1OC`, the inhibition was 13.3%. The figure for `O=C(O)c1cc(-c2ccc(/C=C3/Sc4ccccc4C3=O)o2)ccc1O` is 84.4% (active); for `CC(=O)C(C(C)=O)C1=C(Cl)C(=O)C(=O)c2ccccc21` it is 71% (active); for `COc1ccc(S(=O)(=O)Nc2cccc([N+](=O)[O-])c2C)cc1` it is -0.4%.

`COc1cc(C(=O)NC(NC(=S)Nc2ccc(C(C)=O)cc2)C(Cl)(Cl)Cl)cc(OC)c1OC` (stereo unspecified): the inhibition is 3.5%.

Consider `O=C1/C(=C\c2cccs2)CC2CC1C/C(=C/c1cccs1)C2=O`, for which the inhibition is 1.2%. With `CCCCCCCCNC(=O)CCC(=O)O`, the inhibition was -1.5%. The result for `O=C(c1ccccc1)c1cc(Cl)ccc1N=Cc1ccc([N+](=O)[O-])s1` reads 0.8%; that for `COc1ccc(NC(=O)Cn2nnc(C(N)=O)c2N)c(OC)c1`, -7.2%. In the case of `CSc1nc(NCCOCCO)c2sc3nc(-c4ccco4)c4c(c3c2n1)CCC4`, the inhibition is -0.3%. As for `CC(=O)O[C@@]12CO[C@@H]1C[C@H](O)[C@@]1(C)C(=O)[C@H](O)C3=C(C)[C@@H](OC(=O)[C@H](O)[C@@H](NC(=O)OC(C)(C)C)c4ccccc4)C[C@](O)([C@@H](OC(=O)c4ccccc4)[C@H]21)C3(C)C`, the inhibition is -0.3%.

Regarding `CC(=O)c1ccc(NC2=C(Cl)C(=O)c3ccccc3C2=O)cc1`, the inhibition was -8.2%.

With `O=C(Nc1ccc(-c2nc3ccccc3[nH]2)cc1)c1ccc(Cl)cc1`, the inhibition is 5.4%. Consider `CC(C)(C)C1=CC(N)=C(C(C)(C)C)C(=O)C1=O`, for which the inhibition was 86.4% (active). Turning to `CC(=O)Nc1ccc(NC2=C(Cl)C(=O)c3ccccc3C2=O)cc1`, the inhibition was 3.8%.

For `CCC(C)NC(=O)/C(=C\c1ccc(OC(C)=O)c(OC)c1)NC(C)=O` (stereo unspecified), the inhibition was 97.1% (active).

As to `CC1=CC(=O)C=C/C1=N\OS(=O)(=O)c1ccccc1`, the inhibition was 8.7%. Consider `COc1ccc(N=Cc2ccc(O)c(OC)c2)cc1`, for which the inhibition was -0.9%.

Regarding `CCc1nn(CC(=O)NCCCN(CC)Cc2ccccc2)c(=O)c2cc3sccc3n12`, the inhibition was 2%. With `O=C(O)C1Nc2ccc([N+](=O)[O-])cc2C2C=CCC12` (stereo unspecified), the inhibition was 63.7% (active). Consider `COc1ccc(Cl)cc1C(=O)Nc1nc2ccc(S(C)(=O)=O)cc2s1`, for which the inhibition is 3.8%. Consider `Cc1[nH]n2c(=O)cc(C(C)C)nc2c1-c1ccccc1`, for which the inhibition was -5.8%. On to `COC(=O)c1c(NC(=O)c2cncc(Br)c2)sc2c1CCC2`, for which the inhibition was -14%. The result for `O=C(Cn1c(O)c(N=NC(=O)c2ccc([N+](=O)[O-])cc2)c2ccccc21)Nc1ccccc1` reads 0.9%; that for `O=C(NCCN1CCOCC1)c1cccc(S(=O)(=O)N2CCCCCC2)c1`, -10.5%; that for `Cc1cccc2cc(=O)[nH]c(C)c12`, 13.2%. Take `COc1ccc(OC)c(CNC(=O)COc2cc(=O)n(C)c3ccccc23)c1`: the inhibition is -0.9%. On to `Cc1c(NS(=O)(=O)c2ccc3c(c2)CCN3C(=O)C2CC2)c(=O)n(-c2ccccc2)n1C`, for which the inhibition was -3.7%. `COc1ccc(CCNC(=O)C2CCN(S(=O)(=O)N3CCCCC3)CC2)cc1OC`: the inhibition was -1.4%. On to `CC1CCN(C(=O)CSc2nc3c(cnn3-c3ccccc3)c(=O)[nH]2)CC1`, for which the inhibition is -9.5%.

`COC(=O)c1sc(=S)n(-c2cc(F)ccc2F)c1N`: the inhibition was 10.2%. The figure for `Oc1ccc(C=Nc2ccc(O)cc2)cc1` is 51% (active).

For `Cc1c(C#N)c2nc3ccccc3n2c(=O)/c1=C/c1sc2ccccc2c1O`, the inhibition is 4.2%. With `O=c1/c(=C/c2ccc(-c3ccccc3[N+](=O)[O-])o2)sc2nc3cc(Br)cnc3n12`, the inhibition was 0.3%. Regarding `OCCCc1nc2ccccc2n1Cc1ccc2ccccc2c1`, the inhibition was 3.2%. As to `CCCCOCCCNC(=O)N[C@@H](CC(C)C)C(=O)O`, the inhibition was 7.7%.

`O=C1NC(=O)/C(=C\c2cc3c(cc2Br)OCO3)S1`: the inhibition was 1.1%. Turning to `Cc1ccc(C)c(S(=O)(=O)NCc2cccnc2)c1`, the inhibition was -4.3%. The result for `O=C1NN(c2ccccc2)C(=O)/C1=C/c1ccc(Br)o1` reads 75.8% (active); that for `CCOc1ccc(NC(=O)c2cccc(F)c2)cc1`, 4.1%.

In the case of `O=c1c[n+]([O-])c2ccccc2n1OCc1ccccc1`, the inhibition was 0%.

With `CN(C(=S)Nc1ccccc1)c1ccccc1`, the inhibition was 50.8% (active).

Regarding `O=C(O)c1cc(-c2ccc(/C=N/Nc3ccc([N+](=O)[O-])cn3)o2)ccc1Cl`, the inhibition is 7.3%. Consider `CCCCOC(=O)c1ccc(NC(=O)c2cncc(Br)c2)cc1`, for which the inhibition is 2.8%. Consider `CCCCCC1NC(=O)NC1CCCCCC(=O)O` (stereo unspecified), for which the inhibition was -4.9%. Consider `CCNC(=S)Nc1ccccc1Cl`, for which the inhibition was -1.1%. With `O=S(=O)(NCCOCCNS(=O)(=O)c1ccccc1)c1ccccc1`, the inhibition is -1.6%.

For the compound `CC(C)CCNC(=O)Cn1cc2c(n1)CCCCC2`, the inhibition is -5.2%. For `CCOC(=O)c1sc2ncn(C(CC)C(=O)OC)c(=O)c2c1C` (stereo unspecified), the inhibition was -9.8%.

`Cc1ccc(C)n1-c1ccccc1C(=O)O`: the inhibition was 72.7% (active). The result for `Cc1ccc(-c2nnc(NC(=O)Nc3ccc(Cl)c(Cl)c3)s2)cc1` reads -1.5%; that for `CC1=C(C(=O)Nc2ccccc2)C(c2cccc(I)c2)NC(=S)N1` (stereo unspecified), 4.4%; that for `COc1cc(NC(=O)c2cc3nc(-c4ccccc4)cc(C)n3n2)c(OC)cc1Cl`, 10.6%.

`O=S1(=O)N=C2CCCN2C(c2ccc(F)cc2)N1` (stereo unspecified): the inhibition is -14.7%. Regarding `COC(=O)c1cc(C(=O)NC2CCCCCC2)cc([N+](=O)[O-])c1`, the inhibition is -3.5%. With `CCOC(=O)c1sc2ncn(C(C)C(=O)OC)c(=O)c2c1C` (stereo unspecified), the inhibition was -14.1%. Consider `CNc1ccc2c(O)cc(S(=O)(=O)O)cc2c1`, for which the inhibition is 65.1% (active). In the case of `CN1C(=O)NC(=O)/C(=C/c2ccc(-c3ccc(Cl)cc3Cl)o2)C1=O`, the inhibition was 66.9% (active). `Cc1nn(-c2ccccc2)c(C)c1Sc1ccc(Cl)cc1`: the inhibition is 74.7% (active). Turning to `O=c1/c(=C/c2ccc(-c3ccccc3)o2)sc2nc3ccccc3n12`, the inhibition was -5.1%. The result for `CC(Cc1ccccc1)N=C(N)/C(C#N)=C\c1[nH]c2ccccc2c1O` (stereo unspecified) reads 69.4% (active). The figure for `COc1ccc(CCCc2nnc(SCC(=O)Nc3ncc(C)s3)o2)cc1` is -9.2%; for `O=C(CN1CCN(Cc2ccccc2Cl)C1=O)NC1CCCCCCC1` it is -3.3%; for `O=C1NC(=S)N/C1=C/c1cc2c(cc1[N+](=O)[O-])OCO2` it is 64.9% (active).

With `CC1=C/C(=N\OC2=C(O/N=C3/C=CC(=O)C(C)=C3)C(=O)c3ccccc3C2=O)C=CC1=O`, the inhibition was 42.8%. The figure for `CCOC(=O)c1sc2nc(SCC(=O)NCc3ccco3)n(Cc3ccccc3)c(=O)c2c1C` is -3.7%; for `COC(=O)C1=C(C)NC(=O)NC1c1ccc(OCCO)c(OC)c1` (stereo unspecified) it is 4.3%; for `O=C1c2ccccc2-c2onc3ccc(NC4CCCCC4)c1c23` it is -1.7%. The figure for `Cc1nc(C)n(C)c(=O)c1-c1ccccc1` is -0.4%; for `O=C(NCC1CCCO1)c1cnn2c1NC(c1ccco1)CC2C(F)(F)F` (stereo unspecified) it is -1.8%.

As for `CC1(C)OC(=O)C(=Cc2ccc(I)o2)C(=O)O1`, the inhibition is 101% (active). The result for `Cc1cc(Nc2ccccc2)n(-c2ccccc2)n1` reads -6.8%. The result for `Cc1ccc(N2C(=O)NC(=O)/C(=C\c3ccc(I)o3)C2=O)cc1` reads 5.4%. Take `CC(=O)Nc1ccc(S(=O)(=O)NC(CC(=O)O)c2ccc(OC(C)C)cc2)cc1` (stereo unspecified): the inhibition was 7.9%.

As to `Cc1ccc(/C=C2\NC(=O)c3ccccc3C2=O)cc1`, the inhibition is 21%.

Consider `O=C(NCCN1CCOCC1)c1cnn2c(C(F)(F)F)cc(-c3ccc(Br)cc3)nc12`, for which the inhibition is -0.4%. The result for `CC(=O)Nc1ccc(S(=O)(=O)/N=C2\C=CC(=O)c3ccccc32)cc1` reads 111% (active). On to `CN(C)C1=C/C(=N/S(=O)(=O)c2ccccc2)c2ccccc2C1=O`, for which the inhibition was 13.9%.
